# In the supplement of paper PMC11732987, “Enantioselective OTUD7B fragment discovery through chemoproteomics screening and high-throughput optimisation” (Communications Chemistry, 2025):
# Unmarked numbers belong to inactive results.
# What was measured:
# Assay in all cases: log2 ratio of Biotin-Ahx-Ub-VS probe labelling (fragment/DMSO); higher = less target engagement (more negative = stronger competition), active = hit call of the paper (q ≤ 0.05, log2 ratio ≤ -1)
# Conditions in all cases: compound concentration: 200 uM; treatment time: 3 h
# ALG13 = target: T1, ALG13 (UniProt Q9NP73)
# T1 sequence (whole entry): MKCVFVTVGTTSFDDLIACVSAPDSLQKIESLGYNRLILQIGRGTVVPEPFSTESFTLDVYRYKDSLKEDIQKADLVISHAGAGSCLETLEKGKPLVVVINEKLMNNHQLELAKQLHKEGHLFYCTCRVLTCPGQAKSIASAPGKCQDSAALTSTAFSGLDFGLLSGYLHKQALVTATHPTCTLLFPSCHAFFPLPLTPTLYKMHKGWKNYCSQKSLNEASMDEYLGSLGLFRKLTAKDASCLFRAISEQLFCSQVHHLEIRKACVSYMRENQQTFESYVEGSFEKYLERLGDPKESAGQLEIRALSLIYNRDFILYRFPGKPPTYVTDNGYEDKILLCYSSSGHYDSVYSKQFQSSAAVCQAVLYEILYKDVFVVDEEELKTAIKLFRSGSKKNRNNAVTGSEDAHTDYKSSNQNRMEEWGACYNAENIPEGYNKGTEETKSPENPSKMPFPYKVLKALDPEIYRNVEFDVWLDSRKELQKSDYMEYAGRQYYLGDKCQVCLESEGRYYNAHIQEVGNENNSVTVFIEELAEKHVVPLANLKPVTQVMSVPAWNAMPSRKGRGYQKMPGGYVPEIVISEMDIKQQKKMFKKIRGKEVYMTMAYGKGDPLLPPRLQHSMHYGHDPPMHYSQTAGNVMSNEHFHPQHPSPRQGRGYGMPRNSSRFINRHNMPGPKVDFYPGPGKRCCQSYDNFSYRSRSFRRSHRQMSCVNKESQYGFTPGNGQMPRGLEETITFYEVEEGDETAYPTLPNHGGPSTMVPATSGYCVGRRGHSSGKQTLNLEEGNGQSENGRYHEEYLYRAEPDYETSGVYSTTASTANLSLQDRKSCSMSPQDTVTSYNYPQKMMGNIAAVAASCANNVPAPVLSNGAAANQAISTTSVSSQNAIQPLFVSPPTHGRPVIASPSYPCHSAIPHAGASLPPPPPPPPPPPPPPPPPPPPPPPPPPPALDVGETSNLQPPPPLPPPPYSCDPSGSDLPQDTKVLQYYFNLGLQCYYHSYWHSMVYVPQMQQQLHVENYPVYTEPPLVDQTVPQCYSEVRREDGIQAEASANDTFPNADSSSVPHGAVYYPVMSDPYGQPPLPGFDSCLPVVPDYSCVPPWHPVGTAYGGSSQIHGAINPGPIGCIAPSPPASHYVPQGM
# Procedure, shortened: (§1)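 HEK293T lysate, 495 µg per sample in Tris/CHAPS/IGEPAL buffer with protease inhibitors, was treated in triplicate with fragment at 200 µM or vehicle for 3 h and then with Biotin-Ahx-Ub-VS at 0.5 µM final for 1 h. Labelled DUBs were NeutrAvidin-enriched, digested with LysC and trypsin, and run by diaPASEF LC-MS/MS. Spectronaut label-free quantities were global-median-normalised, and values are average log2 fragment/vehicle ratios by unpaired t-test on proteins with ≥2 unique peptides.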
# ATXN3 = ATXN3 (UniProt P54252)
# Sequence of ATXN3 (P54252 whole entry): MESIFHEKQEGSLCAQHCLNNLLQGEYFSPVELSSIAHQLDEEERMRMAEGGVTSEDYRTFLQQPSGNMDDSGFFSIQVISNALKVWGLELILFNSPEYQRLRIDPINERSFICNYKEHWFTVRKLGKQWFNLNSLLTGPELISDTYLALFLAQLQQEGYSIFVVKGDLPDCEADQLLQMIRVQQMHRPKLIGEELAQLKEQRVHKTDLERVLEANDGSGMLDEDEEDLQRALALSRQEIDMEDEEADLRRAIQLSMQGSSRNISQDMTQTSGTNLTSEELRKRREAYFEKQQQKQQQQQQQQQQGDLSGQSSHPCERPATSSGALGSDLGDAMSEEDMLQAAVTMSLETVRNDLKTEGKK
# Procedure, shortened: as §1
# BAP1 = target: T2, BAP1 (UniProt Q92560)
# T2 sequence (whole entry): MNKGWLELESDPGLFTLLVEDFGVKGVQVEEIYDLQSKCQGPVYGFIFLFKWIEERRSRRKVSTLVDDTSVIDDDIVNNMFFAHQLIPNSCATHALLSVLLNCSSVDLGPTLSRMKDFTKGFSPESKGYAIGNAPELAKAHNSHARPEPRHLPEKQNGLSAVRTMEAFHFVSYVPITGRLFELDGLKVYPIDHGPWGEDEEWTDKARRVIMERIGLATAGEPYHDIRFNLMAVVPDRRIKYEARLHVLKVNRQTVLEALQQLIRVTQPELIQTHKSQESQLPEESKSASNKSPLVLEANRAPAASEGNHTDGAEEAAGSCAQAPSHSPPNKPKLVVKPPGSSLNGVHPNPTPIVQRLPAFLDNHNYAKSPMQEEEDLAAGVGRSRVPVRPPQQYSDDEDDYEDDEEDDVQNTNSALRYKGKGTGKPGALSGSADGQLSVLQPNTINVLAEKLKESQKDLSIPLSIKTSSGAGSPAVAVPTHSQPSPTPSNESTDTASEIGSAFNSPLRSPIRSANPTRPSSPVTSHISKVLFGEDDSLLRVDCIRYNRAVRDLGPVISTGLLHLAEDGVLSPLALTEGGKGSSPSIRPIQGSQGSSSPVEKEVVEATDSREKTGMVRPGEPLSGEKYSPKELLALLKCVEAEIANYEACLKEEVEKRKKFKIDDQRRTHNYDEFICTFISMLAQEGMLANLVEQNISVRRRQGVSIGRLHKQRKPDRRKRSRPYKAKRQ
# Procedure, shortened: as §1
# EIF3F = EIF3F (UniProt O00303)
# Sequence of EIF3F (O00303 whole entry): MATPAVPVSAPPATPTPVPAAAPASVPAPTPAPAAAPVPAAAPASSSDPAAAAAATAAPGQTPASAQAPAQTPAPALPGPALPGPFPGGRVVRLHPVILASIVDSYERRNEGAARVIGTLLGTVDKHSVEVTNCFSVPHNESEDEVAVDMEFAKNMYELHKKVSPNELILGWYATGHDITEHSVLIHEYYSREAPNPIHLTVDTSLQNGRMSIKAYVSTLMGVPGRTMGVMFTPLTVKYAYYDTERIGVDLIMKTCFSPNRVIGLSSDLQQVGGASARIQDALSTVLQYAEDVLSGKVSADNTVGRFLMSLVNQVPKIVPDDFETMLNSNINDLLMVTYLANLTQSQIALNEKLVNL
# Procedure, shortened: as §1
# EIF3H = EIF3H (UniProt O15372)
# Sequence of EIF3H (O15372 whole entry): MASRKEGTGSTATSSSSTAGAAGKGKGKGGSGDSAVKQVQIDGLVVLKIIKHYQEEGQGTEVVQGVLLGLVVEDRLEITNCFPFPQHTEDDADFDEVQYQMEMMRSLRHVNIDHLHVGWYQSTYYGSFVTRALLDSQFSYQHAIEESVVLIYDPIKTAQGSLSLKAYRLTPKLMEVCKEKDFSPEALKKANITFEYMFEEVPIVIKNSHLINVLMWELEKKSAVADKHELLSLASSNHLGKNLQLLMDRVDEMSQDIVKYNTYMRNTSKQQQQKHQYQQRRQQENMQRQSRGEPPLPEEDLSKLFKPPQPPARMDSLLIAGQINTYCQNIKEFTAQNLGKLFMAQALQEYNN
# Procedure, shortened: as §1
# FAM105A = target: T3, FAM105A (UniProt Q9NUU6)
# T3 sequence (whole entry): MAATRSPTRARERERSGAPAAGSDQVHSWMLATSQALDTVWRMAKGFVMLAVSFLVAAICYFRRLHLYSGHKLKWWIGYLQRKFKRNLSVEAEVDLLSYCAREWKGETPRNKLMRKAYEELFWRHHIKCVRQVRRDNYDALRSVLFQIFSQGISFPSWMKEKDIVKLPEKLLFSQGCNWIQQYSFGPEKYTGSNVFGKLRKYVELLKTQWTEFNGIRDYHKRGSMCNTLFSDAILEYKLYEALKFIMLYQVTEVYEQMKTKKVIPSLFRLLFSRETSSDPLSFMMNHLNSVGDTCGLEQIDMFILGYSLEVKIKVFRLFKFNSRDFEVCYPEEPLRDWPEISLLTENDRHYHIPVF
# Procedure, shortened: as §1
# OTUB1 = OTUB1 (UniProt Q96FW1)
# Sequence of OTUB1 (Q96FW1 whole entry): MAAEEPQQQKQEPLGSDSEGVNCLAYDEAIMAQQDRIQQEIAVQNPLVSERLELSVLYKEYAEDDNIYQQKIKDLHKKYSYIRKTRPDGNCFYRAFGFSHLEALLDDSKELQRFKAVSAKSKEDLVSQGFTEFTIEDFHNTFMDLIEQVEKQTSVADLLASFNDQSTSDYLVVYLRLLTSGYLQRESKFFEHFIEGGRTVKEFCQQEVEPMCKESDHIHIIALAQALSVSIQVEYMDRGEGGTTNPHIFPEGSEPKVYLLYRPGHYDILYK
# Procedure, shortened: as §1
# OTUD4 = target: T4, OTUD4 (UniProt Q01804)
# T4 sequence (whole entry): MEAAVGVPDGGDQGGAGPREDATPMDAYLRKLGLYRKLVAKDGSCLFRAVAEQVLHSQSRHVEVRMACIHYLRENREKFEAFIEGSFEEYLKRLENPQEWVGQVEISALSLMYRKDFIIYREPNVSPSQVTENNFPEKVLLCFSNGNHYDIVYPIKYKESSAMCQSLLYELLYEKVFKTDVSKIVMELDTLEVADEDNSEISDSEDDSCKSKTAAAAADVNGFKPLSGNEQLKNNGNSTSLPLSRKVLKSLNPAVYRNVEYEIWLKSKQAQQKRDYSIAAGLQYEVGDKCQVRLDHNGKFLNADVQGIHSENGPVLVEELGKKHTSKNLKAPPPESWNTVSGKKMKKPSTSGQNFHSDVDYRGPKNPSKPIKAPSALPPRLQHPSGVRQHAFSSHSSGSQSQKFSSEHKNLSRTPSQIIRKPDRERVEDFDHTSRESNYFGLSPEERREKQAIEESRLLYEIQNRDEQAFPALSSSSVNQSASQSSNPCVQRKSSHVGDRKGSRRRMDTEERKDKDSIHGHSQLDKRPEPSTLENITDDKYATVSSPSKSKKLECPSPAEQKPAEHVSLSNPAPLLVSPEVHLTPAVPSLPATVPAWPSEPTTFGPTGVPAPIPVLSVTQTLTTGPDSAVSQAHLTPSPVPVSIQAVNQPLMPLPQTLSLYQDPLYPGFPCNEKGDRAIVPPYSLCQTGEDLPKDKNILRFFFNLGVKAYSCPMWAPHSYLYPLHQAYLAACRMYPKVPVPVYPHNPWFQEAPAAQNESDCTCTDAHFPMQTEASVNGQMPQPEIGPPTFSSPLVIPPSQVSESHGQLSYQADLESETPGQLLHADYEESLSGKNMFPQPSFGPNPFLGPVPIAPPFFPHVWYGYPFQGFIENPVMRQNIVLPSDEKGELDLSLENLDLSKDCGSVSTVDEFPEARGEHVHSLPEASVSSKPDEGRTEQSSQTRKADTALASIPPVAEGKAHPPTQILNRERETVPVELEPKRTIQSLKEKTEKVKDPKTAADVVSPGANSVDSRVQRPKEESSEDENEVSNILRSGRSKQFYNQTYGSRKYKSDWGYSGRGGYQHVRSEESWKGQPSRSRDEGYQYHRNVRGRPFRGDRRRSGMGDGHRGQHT
# Procedure, shortened: as §1
# OTUD5 = target: T5, OTUD5 (UniProt Q96G74)
# T5 sequence (whole entry): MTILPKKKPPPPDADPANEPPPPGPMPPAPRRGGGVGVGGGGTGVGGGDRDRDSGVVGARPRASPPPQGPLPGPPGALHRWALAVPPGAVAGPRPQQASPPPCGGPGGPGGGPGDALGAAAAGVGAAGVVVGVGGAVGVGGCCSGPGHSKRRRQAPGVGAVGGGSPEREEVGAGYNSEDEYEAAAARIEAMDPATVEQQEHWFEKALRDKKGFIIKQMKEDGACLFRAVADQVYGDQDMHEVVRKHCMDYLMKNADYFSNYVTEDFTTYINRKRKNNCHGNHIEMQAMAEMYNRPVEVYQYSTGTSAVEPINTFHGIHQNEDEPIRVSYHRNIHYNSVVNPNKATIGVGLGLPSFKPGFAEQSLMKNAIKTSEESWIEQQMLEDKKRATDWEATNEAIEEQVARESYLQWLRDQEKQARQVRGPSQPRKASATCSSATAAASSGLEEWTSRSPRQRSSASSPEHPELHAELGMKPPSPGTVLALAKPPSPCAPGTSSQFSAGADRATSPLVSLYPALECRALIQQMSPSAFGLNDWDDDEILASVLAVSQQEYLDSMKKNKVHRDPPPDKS
# Procedure, shortened: as §1
SMILES,log2 ratio of Biotin-Ahx-Ub-VS probe labelling (ALG13),log2 ratio of Biotin-Ahx-Ub-VS probe labelling (ATXN3),log2 ratio of Biotin-Ahx-Ub-VS probe labelling (BAP1),log2 ratio of Biotin-Ahx-Ub-VS probe labelling (EIF3F),log2 ratio of Biotin-Ahx-Ub-VS probe labelling (EIF3H),log2 ratio of Biotin-Ahx-Ub-VS probe labelling (FAM105A),log2 ratio of Biotin-Ahx-Ub-VS probe labelling (OTUB1),log2 ratio of Biotin-Ahx-Ub-VS probe labelling (OTUD4),log2 ratio of Biotin-Ahx-Ub-VS probe labelling (OTUD5)
CS(=O)(=O)c1ccc(NC(=O)CCl)cc1,-0.729,-0.511,-4.05 (active),-0.0107,0.14,-0.0733,-0.133,-0.368,-0.613
COc1ccc(Cl)cc1NC(=O)CCl,0.166,-0.592,-1.61 (active),-0.594,0.0551,-0.287,-0.497,-0.484,-0.638
O=C(CCl)NC1CCCCNC1=O (stereo unspecified),-0.0613,-0.417,-0.683,-0.598,0.103,0.229,-0.231,-0.342,-0.397
O=C(CCl)N1CCOCC1C1CC1 (stereo unspecified),-1.36 (active),-0.209,-0.299,-0.527,0.16,0.635,-0.181,-0.865,-0.313
